Settings in all cases: Compound Concentration (nM):1000
Experiment [1] relates to ROCK2.
The test system of experiment [2] is ROS1.
The test system of experiment [3] is RPS6KA4(Kin.Dom.1-N-terminal).
For experiment [4], the system named is RPS6KA4(Kin.Dom.2-C-terminal).
Experiment [5] has as its system RPS6KA5(Kin.Dom.1-N-terminal).
The test system of experiment [6] is RPS6KA5(Kin.Dom.2-C-terminal).
Experiment [7] concerns T1, RSK1(Kin.Dom.1-N-terminal).
T1 construct: gene RPS6KA1

Experiment [8] concerns T2, RSK1(Kin.Dom.2-C-terminal).
T2 construct: gene RPS6KA1

The test system of experiment [9] is T3, RSK2(Kin.Dom.1-N-terminal).
T3 construct: gene RPS6KA3

Experiment [10] concerns T4, RSK2(Kin.Dom.2-C-terminal).
T4 construct: gene RPS6KA3

Experiment [11] has as its system T5, RSK3(Kin.Dom.1-N-terminal).
T5 construct: gene RPS6KA2

Experiment [12] deals with T6, RSK3(Kin.Dom.2-C-terminal).
T6 construct: gene RPS6KA2

The test system of experiment [13] is T7, RSK4(Kin.Dom.1-N-terminal).
T7 construct: gene RPS6KA6

The test system of experiment [14] is T8, RSK4(Kin.Dom.2-C-terminal).
T8 construct: gene RPS6KA6

Experiment [15] has as its system T9, S6K1.
T9 construct: gene RPS6KB1

Experiment [16] relates to SBK1.
For experiment [17], the system named is SGK2.
For experiment [18], the system named is SGK3.
Experiment [19] deals with T10, SGK.
T10 construct: gene SGK1

Experiment [20] has as its system SIK2.

Consider ten compounds from paper PMC7826789 (International Journal of Molecular Sciences, 2021).
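Further: KINOMEscan scanMAX binding as percent activity remaining versus control; lower means stronger binding.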

Regarding `COc1ccc2[nH]c3c4[nH]c5ccc(OC)cc5c4c4c(c3c2c1)C(=O)NC4=O` [GW296115X], the “Percent Control” value is 73% in experiment [1]; 24% in experiment [2]; 71% in experiment [3]; 25% in experiment [4]; 53% in experiment [5]; 66% in [6]. The “Percent Control” value in experiment [7] was 49%; in experiment [8], 100%; in [9] it was 21%; in experiment [10], 95%; in experiment [11], 28%; in [12], 69%. The “Percent Control” value was determined as 5.8% in [13]; 61% in experiment [14]; 21% in experiment [15]; 95% in experiment [16]; 46% in experiment [17]; 8.1% in experiment [18]. The “Percent Control” value came to 6.8% in experiment [19] and 9.9% in [20].

As for `COc1ccc(COc2ccc(Cc3cnc(N)nc3N)cc2OC)cc1` [GW632580X], the “Percent Control” value in [1] is 95%; in experiment [2], 82%; in [3], 100%; in experiment [4], 77%; in experiment [5], 97%; in experiment [6] it was 87%. For the same compound, the “Percent Control” value is 100% in experiment [7]; 100% in [8]; 100% in experiment [9]; 100% in [10]; 79% in experiment [11]; 89% in experiment [12]. Further, the “Percent Control” value is 98% in experiment [13]; 93% in experiment [14]; 85% in [15]; 100% in [16]; 95% in experiment [17]; 72% in [18]. The “Percent Control” value in experiment [19] worked out at 100%; in experiment [20], 93%.

Consider `CN(C)c1cc2c(Nc3ccc4c(cnn4Cc4ccccc4)c3)ncnc2cn1` [GW282974X], for which the “Percent Control” value in experiment [1] is 96%; in experiment [2], 100%; in experiment [3], 93%; in experiment [4], 89%; in [5], 100%; in experiment [6], 92%. Further, the “Percent Control” value in [7] was 97%; in [8] it was 100%; in [9], 95%; in [10], 100%; in [11], 100%; in experiment [12], 93%. The “Percent Control” value in experiment [13] was determined as 75%; in experiment [14], 74%; in [15], 95%; in experiment [16], 100%; in experiment [17] it was 99%; in experiment [18], 99%. For the same compound, the “Percent Control” value in experiment [19] was found to be 98%; in experiment [20], 71%.

As to `O=C1Nc2ccc(C(=O)c3ccco3)cc2C1=Cc1cc(Cl)c(O)c(Cl)c1` [GW406108X], the “Percent Control” value in experiment [1] was 45%; in experiment [2], 100%; in [3], 100%; in [4], 49%; in experiment [5], 100%; in experiment [6], 67%. The “Percent Control” value in experiment [7] was 78%; in experiment [8] it was 16%; in experiment [9], 26%; in [10], 85%; in experiment [11], 74%; in [12], 51%. In addition, the “Percent Control” value in experiment [13] was found to be 53%; in [14], 32%; in experiment [15], 74%; in experiment [16] it was 100%; in experiment [17], 100%; in experiment [18] it was 74%. The “Percent Control” value is 83% in [19] and 100% in experiment [20].

Regarding `COc1ccc2c(-c3ccnc(Nc4cccc(OC(F)(F)F)c4)n3)cnn2n1` [GW810372X], the “Percent Control” value is 100% in experiment [1]; 96% in [2]; 100% in experiment [3]; 100% in experiment [4]; 100% in experiment [5]; 87% in experiment [6]. In addition, the “Percent Control” value in [7] is 100%; in experiment [8] it was 100%; in experiment [9] it was 95%; in [10], 90%; in experiment [11], 100%; in experiment [12] it was 99%. Also, the “Percent Control” value is recorded as 99% in experiment [13]; 100% in [14]; 87% in experiment [15]; 100% in [16]; 100% in [17]; 79% in experiment [18]. The “Percent Control” value in experiment [19] and in [20] was 100% each time.

As for `CC1=C(C(=O)Nc2ccc3[nH]ncc3c2)C(c2ccc(Cl)c(Cl)c2)CC(=O)N1` (centres unmarked) [GSK299115A], the “Percent Control” value in experiment [1] was 0.1%; in [2] it was 98%; in [3], 100%; in experiment [4], 82%; in [5], 100%; in [6] it was 60%. For the same compound, the “Percent Control” value is 100% in [7]; 81% in experiment [8]; 75% in experiment [9]; 89% in experiment [10]; 100% in [11]; 89% in experiment [12]. Further, the “Percent Control” value in experiment [13] stood at 69%; in experiment [14] it was 80%; in experiment [15], 67%; in [16], 73%; in [17], 81%; in [18] it was 48%. Moreover, the results for the “Percent Control” value in [19] and in experiment [20] were 72% and 87%, respectively.

For `COc1cc(N2CCN(C(C)C)CC2)ccc1Nc1nc(Nc2ccc(F)cc2C(=O)NC[C@@H](O)CO)c2cc[nH]c2n1` [GSK1392956A], the “Percent Control” value in [1] is 100%; in experiment [2], 52%; in [3], 100%; in experiment [4], 33%; in experiment [5] it was 100%; in experiment [6], 47%. Further, the “Percent Control” value is 27% in experiment [7]; 78% in experiment [8]; 5.7% in [9]; 100% in experiment [10]; 67% in experiment [11]; 72% in [12]. Further, the “Percent Control” value is 55% in [13]; 86% in experiment [14]; 94% in experiment [15]; 64% in experiment [16]; 100% in [17]; 91% in experiment [18]. Further, the “Percent Control” value in experiment [19] worked out at 99%; in experiment [20] it was 100%.

Take `COc1ccccc1-c1cc(/C=C2\C(=O)Nc3ncc(Br)cc32)cc(Br)c1O` [GW442130X]: the “Percent Control” value in experiment [1] was 82%; in experiment [2] it was 95%; in experiment [3], 100%; in experiment [4] it was 68%; in experiment [5] it was 76%; in [6] it was 46%. The “Percent Control” value was 100% in experiment [7]; 58% in experiment [8]; 100% in experiment [9]; 79% in [10]; 100% in experiment [11]; 100% in experiment [12]. Further, the “Percent Control” value was 100% in [13]; 100% in experiment [14]; 100% in experiment [15]; 95% in experiment [16]; 85% in [17]; 94% in experiment [18]. In addition, the “Percent Control” value in [19] was determined as 71%; in experiment [20], 100%.

In the case of `NS(=O)(=O)c1ccc(N/N=C2\C(=O)Nc3ccc(Cl)cc32)cc1` [GW280670X], the “Percent Control” value in experiment [1] is 89%; in experiment [2], 79%; in [3], 100%; in experiment [4], 97%; in [5], 100%; in experiment [6] it was 100%. Besides, the “Percent Control” value in [7] was 100%; in [8], 100%; in experiment [9], 100%; in [10], 83%; in experiment [11], 100%; in experiment [12] it was 100%. In addition, the “Percent Control” value in experiment [13] came to 99%; in experiment [14] it was 100%; in [15], 98%; in experiment [16], 100%; in experiment [17], 100%; in experiment [18], 77%. Besides, the “Percent Control” value in [19] and in [20] was 100% throughout.

For `CCS(=O)(=O)c1ccc(OC)c(Nc2ncc(-c3cccc(F)c3)o2)c1` [GW621970X], the “Percent Control” value in experiment [1] was 100%; in [2] it was 90%; in experiment [3], 100%; in [4] it was 94%; in experiment [5] it was 100%; in experiment [6], 100%. Further, the “Percent Control” value in [7] was 100%; in experiment [8], 100%; in [9] it was 100%; in experiment [10], 83%; in experiment [11], 100%; in experiment [12] it was 100%. The “Percent Control” value in experiment [13] amounted to 100%; in experiment [14], 100%; in [15], 93%; in experiment [16], 100%; in [17], 100%; in experiment [18], 98%. For the same compound, the “Percent Control” value was 100% in experiment [19] and 63% in experiment [20].
